An excerpt weighted towards active compounds, which were near 4.8% of everything screened.
Rev-erbA mod: modulators of human Rev-erb alpha DNA binding; P20393; Rev-erbα–FITC-DNA binding, fluorescence polarization, 90 min; activity, % at 10 µM; 0.79% of 370,000 active;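 active = activity above about 14%, limit read from the data; passing the limit was not always enough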;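 also: 0% = DMSO wells with 35 nM protein and 100% = DMSO wells with 750 nM protein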
hgDAF-12 ag: hgDAF-12 agonism, primary luciferase screen; HEK293 GAL4-hgDAF12 UAS-luciferase reporter, agonist luminescence; normalized to butyrate control; activation, % at 6.8 µM; 1.8% of 370,000 active; AID 687014;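 active = activation above a cutoff set at the mean of all screened compounds plus 3 SD, cut at about 10% in these data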;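 also: 0% = DMSO wells and 100% = sodium butyrate wells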
DAX1 inh-1: NR0B1 (DAX1) inhibition; P51843; HEK293 Gal4-DAX1 luciferase reporter, luminescence; inhibition, % at 6.75 µM; 0.99% of 340,000 active; AID 504766;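 active = inhibition above the mean over all tested compounds plus 3 SD, cut at about 4.2% in these data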;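 also: 0% = DAX1-transfected cells with DMSO and 100% = empty-vector control cells with DMSO; inhibition shows as a rise in luminescence from relieved DAX1 repression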
ssDAF-12 act: S. stercoralis DAF-12 activation, primary screen. HEK293 ssDAF-12/GRIP1 lit1-tk-luc reporter, luminescence; % of 3 µM dafachronic acid response. activation, % at 6.8 µM. 1% of 370,000 active. AID 652126;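 active = activation above the mean over all tested compounds plus 3 SD, cut at about 0.9% in these data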;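 also: 0% = DMSO-only wells and 100% = 3 µM delta7-dafachronic acid wells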
DAX1 inh-2: inhibitors of DAX1 repression of SF-1 activated StAR promoter; AID 652010; HEK293T StAR-luciferase reporter, SF-1/DAX-1 repression relief; inhibition, % at 6.8 µM; 1.1% of 370,000 active;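 active = inhibition above the mean over all tested compounds plus 3 SD, cut at about 3.6% in these data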;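 also: 0% = DAX-1 cells with DMSO and 100% = cells lacking DAX-1 with DMSO; higher inhibition means more luminescence from relief of DAX-1 repression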
hcDAF-12 act: activates DAF-12 receptor from parasite H. contortus. HEK293 hcDAF-12 lit1-tk-luc reporter, luminescence; 0% DMSO, 100% Δ7-dafachronic acid. activation, % at 6.8 µM. 1.4% of 370,000 active;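 active = activation above the mean of all tested compounds plus 3 SD, cut at about 5.5% in these data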;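 also: 100% = response to 3 µM Δ7-dafachronic acid high control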
LXRb hcDAF ctr: counter-screen for hcDAF-12 agonists: agonists of human LXR-beta | AID 743027 | shares compounds with hcDAF-12 act | 3,400 tested, under 10 active | activation, % at 6.8 µM | HEK293 Gal4-LXR tk-luc reporter, luminescence, 24 h; normalized: DMSO 0%, positive control 100%;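 active = mean percent activation of the reporter above a cutoff set as the average over tested compounds plus their standard deviation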
Target sequence (P55055 whole entry, looked up, the tested form may be a part): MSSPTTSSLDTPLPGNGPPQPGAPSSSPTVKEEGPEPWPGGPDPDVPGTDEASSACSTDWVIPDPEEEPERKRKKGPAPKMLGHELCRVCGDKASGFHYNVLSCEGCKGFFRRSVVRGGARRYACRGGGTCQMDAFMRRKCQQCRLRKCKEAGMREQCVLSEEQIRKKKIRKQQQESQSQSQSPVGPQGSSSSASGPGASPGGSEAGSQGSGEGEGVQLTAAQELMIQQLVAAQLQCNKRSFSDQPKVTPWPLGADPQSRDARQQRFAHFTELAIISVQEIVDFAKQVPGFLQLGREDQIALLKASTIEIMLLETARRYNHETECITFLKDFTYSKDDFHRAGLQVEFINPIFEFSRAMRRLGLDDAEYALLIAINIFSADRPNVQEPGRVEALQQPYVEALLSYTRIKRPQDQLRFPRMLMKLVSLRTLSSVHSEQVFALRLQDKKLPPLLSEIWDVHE
hcDAF12 ag: confirmation of H. contortus DAF-12 agonists; shares compounds with hcDAF-12 act; HEK293 hcDAF-12 lit1-tk-luc reporter, luminescence; % of Δ7-dafachronic acid response; 61% of 3,400 active; activation, % at 6.8 µM;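 active = mean activation across triplicate tests above the threshold derived from the earlier primary screen, cut at about 5.5% in these data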;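 also: 0% = DMSO only wells and 100% = 3 µM Δ7-dafachronic acid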
* marks the source's active call; other numbers are inactive results; / = no result given.

SMILES	Rev-erbA mod	hgDAF-12 ag	DAX1 inh-1	ssDAF-12 act	DAX1 inh-2	hcDAF-12 act	LXRb hcDAF ctr	hcDAF12 ag
CCCCNC(=O)NS(=O)(=O)c1ccc(NC(=O)CSc2nnc(-c3cccs3)n2-c2ccc(OC)cc2)cc1	-4.4	0.6	/	-1.2	-0.7	-2.7	/	/
COc1ccccc1N1CN(S(=O)(=O)c2ccc(C)cc2)c2nc3ccccc3nc21	-1.2	12.8*	1.5	0.9*	1.6	9.1*	-0.3	3.9
COC(=O)[C@H](Cc1ccccc1)N1CC=CS1(=O)=O	10.2	0.3	/	-0.6	0.3	-0.9	/	/
COc1ccc(-n2c(SCC(=O)Nc3ccc4cn[nH]c4c3)nnc2-c2ccccc2)cc1	-13.5	2.7	/	-1.7	-1.6	-1.9	/	/
O=c1c2cc(Cl)ccc2[nH]c(=S)n1Cc1cccs1	13.3	0.3	1.8	-0.2	0.8	6.7*	-0.2	3.8
C[C@@H]1C=CCCO[C@]12C(=O)N(Cc1ccc(Br)cc1)c1cccc(Br)c12	12.4	-0.2	/	-0.7	0.1	-2.7	/	/
Clc1ccc2oc3c(Cl)ncnc3c2c1	-9.8	1.4	-1.0	-0.7	0.3	8.0*	-0.2	4.2
Cc1ccccc1Cn1cc(COC(=O)N(C)Cc2ccccc2)nn1	1.4	1.8	/	-0.4	-0.6	-0.3	/	/
Cc1ccsc1/C=N/NC(=O)c1ccccn1	7.1	9.8	-0.2	0.2	3.2	10.2*	0.9	3.4
Cc1c(OCc2nn[nH]n2)ccc2c(-c3ccccc3)cc(=O)oc12	1.4	-1.7	3.2	-1.0	0.2	-0.8	/	/
O=C(NC(=S)Nc1nc2ccccc2s1)c1cccs1	2.0	8.7	5.1*	0.8	2.4	13.1*	1.2	16.6*
O=C(CSc1nc2ccc(NC(=O)CSc3nnnn3-c3ccccc3)cc2s1)Nc1ccccc1	9.6	-2.0	-1.9	-0.7	-0.9	1.6	/	/
COc1cccc(C2c3[nH]c4ccccc4c3C[C@H]3C(=O)N(c4ccccc4C(=O)N4CCCC4C(=O)O)C(=O)N23)c1 (stereo not given in full)	-1.3	4.0	1.1	-0.2	-0.2	12.3*	-0.1	4.3
CCCn1c(/C=N/Nc2nc3ccccc3[nH]2)nc2ccccc21	0.4	5.8	-1.8	0.5	0.8	1.1	/	/
Cc1ccc(/C=C/C(=O)C2C(=O)c3ccccc3C2=O)cc1	-5.0	7.8	-1.6	0.0	2.3	8.7*	0.9	11.6*
C/C(=N\N=C(/N)c1nonc1N)c1ccc2c(c1)OCO2	3.2	10.8*	1.3	0.3	3.5	7.1*	1.6	5.1
O=C(NC1CCCCCC1)c1ccc(N2CCCC2=O)cc1	5.2	11.2*	2.4	-0.4	2.3	6.7*	0.3	2.5
Cc1ccc(C2c3[nH]c4ccccc4c3C[C@H]3C(=O)N(c4ccccc4C(=O)N4CCC[C@@H]4C(=O)O)C(=O)N23)cc1 (stereo not given in full)	-2.9	4.3	1.9	0.3	2.4	10.4*	0.0	5.5
Oc1ccccc1-c1n[nH]c(-c2ccccc2O)n1	5.4	12.6*	2.1	1.4*	-1.0	7.1*	1.0	9.6*
CN(Cc1ccccc1)C(=O)OCc1cn(Cc2ccccc2Cl)nn1	2.3	-1.0	/	-1.2	0.4	-2.1	/	/
COc1ccc(NC(=O)/C=C/c2ccccc2)cn1	-1.1	11.9*	0.6	-0.6	2.2	8.5*	1.0	6.5*
Cc1ccc(NC(=O)c2c(Cl)nc3ccccn23)cc1	-1.1	12.7*	3.0	1.1*	3.4	11.5*	0.9	10.3*
Oc1ccccc1-c1nnc(COc2ccc(Cl)cc2Cl)o1	6.7	3.7	2.8	-0.8	1.8	0.3	/	/
Cc1ccc(Nc2nc(-c3cccnc3)cs2)cc1Cl	13.0	9.4	3.7	0.8	0.9	11.1*	0.7	12.3*
O=C(C[n+]1ccc(C(=O)N/N=C/c2ccc(OCc3ccccc3)cc2)cc1)c1ccccc1	-4.7	4.6	0.5	0.1	-0.2	7.5*	0.0	1.5
O=S(=O)(Nc1c(O)ccc2ccccc12)c1ccc(F)cc1	-3.4	1.3	3.1	1.1*	0.6	8.1*	0.5	8.6*

Bioassay records: PubChem, several laboratories
